HT1080 IDH1KD tx: toxicity to HT-1080 IDH1 knockdown cells (counter line). HT-1080 IDH1 knockdown viability, ATP luminescence, 48 h. Potency, µM (doses to about 46.1 µM), for inactives: top-dose activity, negative = toxicity, usual class: cytotoxic. actives 2% (n = 360,000);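 note: potency is the fitted concentration of half-maximal effect; 0% = DMSO wells and -100% = cell-free medium wells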
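After a 2 h attachment period, IDH1KD HT-1080 cells took pin-transferred compound for 48 h at 37 °C; ATP-based luminescence after 10 min room-temperature reagent incubation reported viability.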
12-LOX inh: blocks human arachidonate 12S-lipoxygenase | Potency, µM (titrated, usually from 108 µM), inactives show at the top dose activity change, negative = inhibition, usual class: inhibitors | actives 1.1% (n = 580,000) | P18054 | purified 12hLO, xylenol orange hydroperoxide absorbance; note: potency is the fitted concentration of half-maximal effect
Target sequence (P18054 whole entry, looked up): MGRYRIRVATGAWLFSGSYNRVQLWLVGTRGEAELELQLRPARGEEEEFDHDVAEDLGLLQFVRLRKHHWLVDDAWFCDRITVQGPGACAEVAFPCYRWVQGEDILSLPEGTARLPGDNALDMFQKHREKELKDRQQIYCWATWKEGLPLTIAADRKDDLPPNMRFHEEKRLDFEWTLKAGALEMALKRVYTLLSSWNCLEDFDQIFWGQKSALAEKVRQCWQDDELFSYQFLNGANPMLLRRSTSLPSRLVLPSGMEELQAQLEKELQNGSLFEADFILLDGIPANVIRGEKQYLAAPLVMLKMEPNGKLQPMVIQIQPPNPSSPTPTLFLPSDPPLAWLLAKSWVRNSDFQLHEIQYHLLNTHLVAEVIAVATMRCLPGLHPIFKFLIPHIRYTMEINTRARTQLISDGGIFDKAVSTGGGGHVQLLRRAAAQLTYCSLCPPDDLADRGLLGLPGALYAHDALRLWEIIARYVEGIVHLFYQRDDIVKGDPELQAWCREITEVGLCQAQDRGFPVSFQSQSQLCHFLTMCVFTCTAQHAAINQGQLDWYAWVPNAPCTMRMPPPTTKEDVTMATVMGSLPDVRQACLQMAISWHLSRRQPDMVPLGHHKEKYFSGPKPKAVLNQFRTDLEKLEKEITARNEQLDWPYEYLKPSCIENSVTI
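Purified human 12hLO at 150 nM in 25 mM Hepes, 0.01% Triton X-100, pH 7.0, preincubated 15 min at room temperature with compound. Reaction started with 40 uM arachidonic acid, 30 min at room temperature. Hydroperoxide measured by Fe-xylenol orange, 573/405 nm absorbance ratio.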
HT1080NT lethal: kills 2HG-producing HT-1080-NT fibrosarcoma cells | HT-1080-NT fibrosarcoma viability, CellTiter-Glo ATP luminescence, 48 h | Potency, µM (titrated, usually from 46.1 µM), for the others: at the highest dose activity, negative = less viability, most hits filed as cytotoxic | actives 1.6% (n = 360,000) | AID 686970;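 note: NT is the 2HG producing partner of a matched IDH1 knockdown line; potency is the fitted concentration of half-maximal effect; 0% = DMSO-treated cells and -100% = media-only wells without cells; nearly all actives have a fitted effect of over 55% in size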
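750 cells/well, RPMI + 5% FBS; 2 h settle, compound pin-transfer, 48 h at 37 degrees C. CellTiter-Glo 10 min RT, luminescence. Normalized to DMSO and media-only wells.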
DT40 TDP1 CPT: growth inhibition of DT40 Tdp1-/-;hTDP1 cells with camptothecin (screen for TDP1 inhibitors); chicken DT40 Tdp1-/-;hTDP1 cells + 20 nM CPT, ATP luminescence, 48 h; Potency, µM (highest dose often 46.2 µM), for the others: top-dose activity change, negative = growth inhibition, hits mostly inhibitors; actives 12% (n = 420,000); AID 686979; note: potency is the fitted concentration of half-maximal effect; nearly all actives have a fitted effect of over 55% in size
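Cell growth measured by CellTiter-Glo luminescence after a minimum 48 h, 37 C compound exposure with 20 nM CPT in Tdp1-knockout DT40 cells stably expressing hTDP1, seeded 400/well; qHTS titration format.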
TDP1 cell noCPT: qHTS for Inhibitors of human tyrosyl-DNA phosphodiesterase 1 (TDP1): qHTS in cells in absence of CPT; DT40 Tdp1-/- hTDP1 cells, no CPT, ATP luminescence, 48 h; Potency, µM (highest dose often 46.2 µM), inactives show at the highest dose activity change, negative = growth inhibition, usual class: inhibitors; actives 15% (n = 420,000); AID 686978, 2013; note: potency is the fitted concentration of half-maximal effect; nearly all actives have a fitted effect of over 55% in size
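Seeded 400 DT40-hTDP1 cells/well (vehicle DMSO, no 20 nM CPT); pinned compounds; ≥48 hr at 37 °C; CellTiter-Glo luminescence as viability measure.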
IL-1B inflam inh: blocks inflammasome-driven IL-1 beta release; AID 743279; actives 4.7% (n = 360,000); THP-1 LPS/ATP IL-1B secretion, AlphaLISA, 16 h; stronger effect = lower value; activity change, % at 57.5 µM; in the data active = activity change below about -50%; inconclusive = mostly about -30% to -49%
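THP-1 cells pretreated 1 hr with compounds (up to 57.5 uM final), then stimulated with LPS (250 ng/mL final) plus ATP (1.25 mM final); secreted IL-1B measured by AlphaLISA after 16 hr, decreased signal indicating inhibition.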
Numbers without * were called inactive; u = inconclusive; x = not tested or not shown; [ ] = remark or other dose. This excerpt belongs to a sample that is enriched for hits. Unless noted, calls come from the whole dose curve; as a rule, active = well fitted curve in the direction sought with a large enough effect; inconclusive = small, poorly fitted or top-dose-only effect, or another doubt; inactive = no such curve, though single readings can be large; an effect the other way counts as inactive or inconclusive. Unless noted, % is set by controls: 0 for no effect and ±100 for the full control effect.

SMILES | HT1080 IDH1KD tx | 12-LOX inh | HT1080NT lethal | DT40 TDP1 CPT | TDP1 cell noCPT | IL-1B inflam inh
CCN(CC)c1ccc(NC(=O)c2c(C)nn(-c3ccc(F)cc3)c2-n2cccc2)c(C)c1 | x | -47% | x | x | x | x
CSc1nc2n(n1)C(c1ccc(F)cc1)C1=C(CCCC1=O)N2 (stereo unspecified) | x | 11% | x | x | x | x
Cc1ccc(SCCN2CCC(C)CCC2=O)cc1 (stereo unspecified) | 12% | 15% | 14% | -20% | u | 7
CC(=O)N1CC2(Cc3ccccc31)CN(C(=O)c1ccccc1)C2 | x | 3%[176 µM] | x | x | x | x
O=C(CCS(=O)(=O)c1ccccc1)Nc1nc(-c2ccccn2)cs1 | -7% | 4% | -10% | 18µM* | 13µM* | -7
C=C1C[C@@]23CCC4[C@@](C)(CCC[C@@]4(C)C(=O)OC)C2CC[C@]1(OC(C)=O)C3 (stereo partly specified) | 0% | -4% | -1% | 18µM* | u | 24
CS(=O)(=O)c1ccc(C(=O)N(Cc2ccccc2)c2ccccc2)cc1 | 10% | u | -4% | u | u | 11
CCS(=O)(=O)c1nc(-c2ccc(Cl)cc2)cc(C(F)(F)F)n1 | x | 4% | x | x | x | x
CCOC(=O)C1(CCc2ccccc2)CCN(Cc2ccc(C(=O)OC)cc2)CC1 | -10% | -26% | -2% | u | 16µM* | 0
O=S(Cc1cccc(C(F)(F)F)c1)Cc1cccc2ccccc12 (stereo unspecified) | x | 11% | x | x | x | x
Cc1ccc(-c2cnc3c(c2)C(=O)N([C@H](C)CO)C[C@H](C)[C@@H](CN(C)Cc2ccccc2F)O3)cc1 | 13% | u | -16% | u | u | -25
CN1CCCC2(CCN(C(=O)CCc3ccccc3O)C2)C1=O (stereo unspecified) | x | 14% | x | x | x | x
C[C@H](CO)N1C[C@H](C)[C@@H](CN(C)Cc2ccccc2)Oc2c(NC(=O)Cc3ccccc3)cccc2C1=O | u | 13% | u | 15µM* | 10µM* | -9
Cc1cc(C)nc(NS(=O)(=O)c2ccc(NC(=O)c3cccc(N4C(=O)CCC4=O)c3)cc2)n1 | -2% | -23% | 23µM* | -16% | 6% | 0
Cc1cc(C)cc(Oc2nc(-c3ccccc3)cc(C)c2S(C)(=O)=O)c1 | u | 161% | u | u | u | -8
CNC(=O)[C@H]1C[C@H](Oc2ccccc2)CN1C(=O)NCc1ccc(F)cc1 | x | 32% | x | x | x | x
COC(=O)[C@@]12C[C@@H](CC(=O)NCC34CC5CC(CC(C5)C3)C4)C(=O)N(CCc3ccc(OC)c(OC)c3)C1=CCC(C)(C)C2 | u | u | u | 16µM* | 15µM* | -98*
Cc1nc(NCc2ccc3nsnc3c2)sc1-c1ccn(C)n1 | x | -6% | x | u | u | x
CC(C)(C)c1ccccc1NC(=S)NC1CCCC1 | -1% | u | -1% | u | u | 11
C(=N\n1c2ccccc2c2ccccc21)/c1ccccc1 | -5% | 32% | 5% | u | u | 7
NC(=O)C1CCCN1S(=O)(=O)c1ccc2ccccc2c1 (stereo unspecified) | 0% | -13% | -6% | 6% | 18% | -20
COC(=O)c1sc(-c2ccc(C(C)(C)C)cc2)cc1NC(=O)CCC(=O)O | -23% | u | -23% | 16µM* | u | 8
CC(C)CN(Cc1c(O)ccc2ccccc12)CC(C)C | 4% | 40µM* | 5% | u | u | 34
COc1ccc2[nH]c3c(c2c1)CCNC31CCNCC1 | x | 16% | x | x | x | x
COc1cc(/C=N/NC(=O)CCN2CCN(C(c3ccccc3)c3ccccc3)CC2)ccc1O | u | u | -1% | 13µM* | 12µM* | -11
COC(=O)[C@@]12C[C@@H](CC(=O)NCc3ccc(OC)c(OC)c3)C(=O)N(CCc3ccc(OC)c(OC)c3)C1=CCC(C)(C)C2 | 3% | 10% | -24% | 16µM* | 15µM* | -28

Screening data as filed in PubChem BioAssay.
